Assay in all cases: Confirmatory Screen for Target Class Profiling of Small Molecule Inhibitors of Methyltransferases (AID 1745852); for activity change, negative = inhibition: % is set by controls: 0 for no effect and ±100 for the full control effect
In assay [1] the target is Catechol O-methyltransferase (Homo sapiens) (UniProt P21964). Conditions: MTase-Glo luminescence, SAH detection, recombinant enzyme; measured here: COMT max response; stronger effect = lower value.
The target of assay [2] is Guanidinoacetate N-methyltransferase (Homo sapiens) (UniProt Q14353). The settings on record: MTase-Glo luminescence, SAH detection, recombinant enzyme; activity change, negative = inhibition: at 57.3 µM (top of the series) unless noted; series mostly up to 57.3 µM.
Assay [3] addresses Nicotinamide N-methyltransferase (Homo sapiens) (UniProt P40261). The settings on record: MTase-Glo luminescence, SAH detection, recombinant enzyme; measured here: NNMT max response; stronger effect = lower value.
The target in assay [4] is Phenylethanolamine N-methyltransferase (Homo sapiens) (UniProt P11086). The settings on record: MTase-Glo luminescence, SAH detection, recombinant enzyme; measured here: PNMT max response; stronger effect = lower value.

The record followed here is PubChem BioAssay (NCATS).

Activity calls are given as the source filed them. Calls come from the whole dose curve.
Potency is the fitted concentration of half-maximal effect.

Chain of Catechol O-methyltransferase (Homo sapiens) (P21964 whole entry, looked up): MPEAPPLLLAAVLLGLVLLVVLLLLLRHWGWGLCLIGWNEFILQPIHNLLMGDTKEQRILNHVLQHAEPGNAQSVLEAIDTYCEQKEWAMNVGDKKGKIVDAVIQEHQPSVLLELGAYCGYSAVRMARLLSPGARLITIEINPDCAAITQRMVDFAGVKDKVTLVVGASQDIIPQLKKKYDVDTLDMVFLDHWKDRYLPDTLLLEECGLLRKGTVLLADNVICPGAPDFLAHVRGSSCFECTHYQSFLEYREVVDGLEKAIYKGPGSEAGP
Chain of Nicotinamide N-methyltransferase (Homo sapiens) (P40261 whole entry, looked up): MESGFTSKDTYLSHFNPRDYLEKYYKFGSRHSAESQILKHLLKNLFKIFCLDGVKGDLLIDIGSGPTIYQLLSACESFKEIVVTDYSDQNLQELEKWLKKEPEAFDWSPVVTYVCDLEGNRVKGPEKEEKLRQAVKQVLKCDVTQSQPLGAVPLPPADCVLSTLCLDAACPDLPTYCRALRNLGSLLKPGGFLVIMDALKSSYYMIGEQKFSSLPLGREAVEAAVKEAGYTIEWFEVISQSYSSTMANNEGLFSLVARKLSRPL
Chain of Phenylethanolamine N-methyltransferase (Homo sapiens) (P11086 whole entry, looked up): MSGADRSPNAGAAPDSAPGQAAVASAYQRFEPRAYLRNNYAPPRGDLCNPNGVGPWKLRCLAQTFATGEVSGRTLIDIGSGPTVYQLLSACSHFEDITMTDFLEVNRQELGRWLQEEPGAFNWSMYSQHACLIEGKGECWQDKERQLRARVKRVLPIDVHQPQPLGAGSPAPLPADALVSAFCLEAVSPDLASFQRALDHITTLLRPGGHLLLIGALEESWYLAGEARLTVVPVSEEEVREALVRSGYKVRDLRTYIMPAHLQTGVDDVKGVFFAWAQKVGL

Consider `CC(C)CCN1CC2(CCCN(C(=O)c3ccn(C)c(=O)c3)C2)CCC1=O` (stereo not given), for which the activity in assay [1] was found to be 5.04%; in assay [3] it was 3.97%; in assay [4], 1.77%. In addition, in assay [2], the activity change, negative = inhibition was 8.37%.
For the molecule `COc1ccc(CNc2cc3c(cn2)CN(C)CCN3)cc1OC`, the activity in assay [1] came to 6.61%; in assay [3], 0.597%; in assay [4] it was 7.35%. The activity change, negative = inhibition in assay [2] worked out at 1.57% [at 85.7 µM].
The like results for `CCCn1c(=O)c2ccccc2n2c(=O)n(CC(=O)c3cc(C)ccc3C)nc12` were, in that order, 1.84%, -36.8%, -0.0841% and 0%.
In the case of `CCCC1c2cccn2CCN1C(=O)Nc1ccc(C)cc1Cl` (stereo not given), the activity in assay [1] was 0.596%; in assay [3], -6.98%; in assay [4], -0.613%. Further, the Potency entry in assay [2] was “inactive”.
As for `Cc1ccc(C)c(N2CCN(C(=O)c3ccc4c(=O)[nH]c5c(C(=O)NC(C)C)sc(=S)n5c4c3)CC2)c1`, the activity in assay [1] is -41.7%; in assay [3] it was -76.8%; in assay [4] it was -17.9%. Moreover, in assay [2], the activity change, negative = inhibition was -2.19%.
With `CCN(CC)CCNC(=O)CCc1nnc2n(CCc3ccccc3)c(=O)c3ccccc3n12`, the activity in assay [1] was -2.93%; in assay [3], -10.6%; in assay [4] it was 3.34%. Further, the activity change, negative = inhibition in assay [2] amounted to 1.05%.
Turning to `CCc1ccc(N2C(=O)c3cc4sccc4n3CC2(C)C(=O)NC2CCCCCC2)cc1` (stereo not given), the activity in assay [1] was -4.01%; in assay [3], -5.2%; in assay [4], -7.25%. The activity change, negative = inhibition in assay [2] amounted to 0.902%.
The like results for `COc1ccnc(-c2nnc3ccc(Nc4cc(OC)c(OC)c(OC)c4)nn23)c1` were, in that order, -13.7%, -18%, -25.6% and -8.44% [at 85.7 µM].
As to `COc1ccccc1-c1[nH]nc2ncc(C(=O)N3CCN(Cc4ccccc4)CC3)nc12`, the activity in assay [1] was -51.3%; in assay [3], -37.2%; in assay [4], -61.8%. Moreover, in assay [2], the Potency is 35 µM (active).
For `COc1ccc(CN2CCCC(COc3ccccc3C(=O)NC3CC3)C2)c(OC)c1` (stereo not given), the activity in assay [1] came out at 4.91%; in assay [3], 1.02%; in assay [4], 1.19%. The activity change, negative = inhibition in assay [2] was found to be 4.18%.
The like results for `C1=C(c2nc(-c3ccncc3)cc3c2ccn3Cc2cccnc2)CCOC1` were, in that order, -19%, -8.71%, -24.5% and -9.57% [at 85.7 µM].
The like results for `c1ccc(CO[C@H]2COCCN(c3nc4ccccc4o3)C2)cc1` were, in that order, 1.17%, -5.26%, -0.271% and 2.9% [at 85.7 µM].
Turning to `COc1ccc(-c2cc3nc4c(c(=O)n3[nH]2)CN(C(=O)CN(C)S(=O)(=O)c2cnc[nH]2)CC4)cc1`, the activity in assay [1] is -19.9%; in assay [3] it was -27.5%; in assay [4], -19.5%. For the same molecule, the Potency in assay [2] is 21.5 µM (active).
On to `Cc1cnc(CCNC(=O)c2cccs2)n1C1CCC1`, for which the activity in assay [1] stood at 0.518%; in assay [3], 8.96%; in assay [4], 6.31%. For the same molecule, the activity change, negative = inhibition in assay [2] came out at 3.29%.
Regarding `CC(=O)Nc1ccc2c(c1)C1C=CCC1C(c1ccccc1F)N2` (stereo not given), the activity in assay [1] was -18.4%; in assay [3], -12.1%; in assay [4], -27.7%. Besides, the Potency in assay [2] was 42.9 µM (active).
In the case of `Cc1c(OCc2ccc(C(=O)O)o2)ccc2c(-c3ccccc3)cc(=O)oc12`, the activity in assay [1] was -33.2%; in assay [3], -34.7%; in assay [4] it was -33.9%. Besides, in assay [2], the Potency is 24.1 µM (active).
`CN(C)CCNC(=O)c1ccnc(-c2nnc3ccc(N(C)c4ccccc4)nn23)c1`: the results for the activity in assay [1], in assay [3] and in assay [4] were -5.96%, -14.4% and -6.46%, respectively. Further, the activity change, negative = inhibition in assay [2] was -11.8% [at 85.7 µM].
On the same counts, the results for `Cc1ccc(Cn2c(=O)c3ccccc3n3c(CCC(=O)N4CCC(N5CCCCC5)CC4)nnc23)cc1` are -6.25%, -14.2%, -2.33% and -4.42%.
On the same counts, the results for `COc1ccc(CCNc2nc3c(-c4cccc(F)c4)nnn3c3ccccc23)cc1OC` are -7.47%, -5.65%, -3.23% and -8.63%.
On the same counts, the results for `CC(C)Cn1c(=O)c2ccccc2n2c(CCC(=O)NCCc3ccc(Cl)cc3)nnc12` are -5.92%, -41%, -6.54% and -1.54%.
Take `COc1ccc(-c2cc(C(=O)NCc3cccnc3)c3c(c2)N(C)CCO3)cc1OC`: the activity in assay [1] was 3.17%; in assay [3], -0.0858%; in assay [4] it was -0.493%. For the same molecule, the activity change, negative = inhibition in assay [2] was determined as 8.84% [at 85.7 µM].
`c1ccc(CN2CCc3c(sc4ncnc(N5CCOCC5)c34)C2)cc1`: the figures for the activity in assay [1], in assay [3] and in assay [4] were -7.7%, -44.8% and -7.28%, respectively. Besides, in assay [2], the activity change, negative = inhibition is -10.8%.
The like results for `Cc1ccc(NS(=O)(=O)c2ccc3c(c2)[C@H]2C=CC[C@H]2[C@@H](c2cccc(Cl)c2)N3)c(C)c1` were, in that order, -11.2%, -16.4%, -18.5% and -14.3%.
The like results for `CCOC(=O)c1cccc(Nc2cc(C)nc3ccc(C)cc23)c1` were, in that order, -4.58%, -21.8%, -4.31% and 0%.
The like results for `CCCC1c2cccn2CCN1C(=O)Nc1ccc(Br)cc1F` (stereo not given) were, in that order, -8.21%, -17%, -10.2% and -4.98%.
With `c1ccc(-c2cc3c(cn2)NCCN(Cc2ccccn2)C3)cc1`, the activity in assay [1] was 1.39%; in assay [3], -8.79%; in assay [4], -1.82%. In addition, in assay [2], the activity change, negative = inhibition stood at 3.72% [at 85.7 µM].
Take `CC(C)CCNC(=O)c1ccc2c(=O)[nH]c3c(C(=O)NC4CCCC4)sc(=S)n3c2c1`: the figures for the activity in assay [1], in assay [3] and in assay [4] were -37.7%, -45.4% and -38.7%, respectively. For the same molecule, the Potency in assay [2] was 27.1 µM (active).
`CC(C)OCCCn1c(=O)c2ccccc2n2c(CCC(=O)N3CCN(c4cccc(Cl)c4)CC3)nnc12`: the activity is 0.543% in assay [1], -39.1% in assay [3] and -4.41% in assay [4]. In addition, the activity change, negative = inhibition in assay [2] is 0%.
The like results for `CC(C)c1nccn1CCCNC(=O)c1ccc(N2CCCC(CO)C2)nc1` (stereo not given) were, in that order, 2.58%, 6.68%, 5.49% and 1.26%.
On the same counts, the results for `Cc1ccc(Cn2c(=O)c3ccccc3n3c(-c4cccc(C)c4)nnc23)cc1` are -4.65%, -4.69%, -4.19% and 2.78%.
